According to PubChem BioAssay (NCATS):
Where “and” joins values, the source holds several entries; their conditions need not be identical. Identical values can stand only once. Results filed as inconclusive are left out. Calls of active or inactive are those of the source. Calls follow the shape of the dose curve; as a rule, active = well fitted curve in the direction sought with a large enough effect; inconclusive = small, poorly fitted or top-dose-only effect, or another doubt; inactive = no such curve, though single readings can be large; an effect the other way counts as inactive or inconclusive.

Key:
[1] = biological target: Glutathione peroxidase 1 (Homo sapiens) (UniProt P07203); assay: Primary qHTS Assay for Inhibitors of Recombinant Selenoprotein Glutathione Peroxidase 1 (GPX1) (AID 1845191); also: nearly all actives have a fitted effect of over 65% in size
Chain of Glutathione peroxidase 1 (Homo sapiens) (P07203 whole entry, looked up): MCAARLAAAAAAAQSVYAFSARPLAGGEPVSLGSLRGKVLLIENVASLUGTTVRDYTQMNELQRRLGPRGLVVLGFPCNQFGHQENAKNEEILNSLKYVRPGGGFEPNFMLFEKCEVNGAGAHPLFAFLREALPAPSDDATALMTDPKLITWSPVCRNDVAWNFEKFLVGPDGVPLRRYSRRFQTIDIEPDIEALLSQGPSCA
How it was run: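 GPX1 10 nM, GR 100 nM, GSH 1 mM, NADPH 0.5 mM, CHP 0.5 mM (final). 30-min cpd preincubation, RT. Ex340/Em450 read t=0, t=15 min.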

[2] = biological target: Phospholipid hydroperoxide glutathione peroxidase GPX4 (Homo sapiens) (UniProt P36969); assay: Primary qHTS Assay for Inhibitors of Recombinant Selenoprotein Glutathione Peroxidase 4 (GPX4) (AID 1845192); also: nearly all actives have a fitted effect of over 65% in size; as to activity change, negative = inhibition: % is scaled to controls: 0 for no effect and ±100 for the full control effect
Chain of Phospholipid hydroperoxide glutathione peroxidase GPX4 (Homo sapiens) (P36969 whole entry, looked up): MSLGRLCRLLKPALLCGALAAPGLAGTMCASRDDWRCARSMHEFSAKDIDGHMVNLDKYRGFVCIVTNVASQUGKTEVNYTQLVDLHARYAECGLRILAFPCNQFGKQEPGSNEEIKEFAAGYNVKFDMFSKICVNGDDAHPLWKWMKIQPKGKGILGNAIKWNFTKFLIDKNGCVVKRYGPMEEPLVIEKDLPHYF
How it was run: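 qHTS, GR-coupled: GPX4 200 nM + cpd 30 min RT → GSH 1 mM, NADPH 0.5 mM, GR 100 nM → CHP 0.5 mM start; fluor 340/450 at t0 and t15 min; no-enzyme wells as control.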

[3] = Quantitative High-Throughput drug screen in 47 multiple myeloma cell lines against the NCATS MIPE library collection: AMO1_DSMZ cell viability assay (AID 1918927; also: nearly all actives have a fitted effect of over 30% in size; also: potency is read from the fitted curve at half-maximal effect)
How it was run: (§1)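 CellTiter-Glo ATP luminescence gave viability after 48 h compound treatment at 37C of 500 multiple myeloma cells per well. Normalisation used DMSO-only wells as 100% and media-only wells as 0% viability; primary qHTS of approved and investigational drugs.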

[4] = Quantitative High-Throughput drug screen in 47 multiple myeloma cell lines against the NCATS MIPE library collection: ARP1_JJKsccF8 cell viability assay (AID 1918928; also: nearly all actives have a fitted effect of over 40% in size; also: potency is read from the fitted curve at half-maximal effect)
How it was run: (§2)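 500 cells/well; MIPE 4.0 library pinned in; 48 h, 37 °C, 5% CO2; CellTiter-Glo ATP luminescence. Controls: DMSO = 100% viability, medium only = 0%.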

[5] = Quantitative High-Throughput drug screen in 47 multiple myeloma cell lines against the NCATS MIPE library collection: ARD_JJKsccE7 cell viability assay (AID 1918929; also: potency is read from the fitted curve at half-maximal effect)
How it was run: as §1

[6] = Quantitative High-Throughput drug screen in 47 multiple myeloma cell lines against the NCATS MIPE library collection: Karpas620_DSMZ cell viability assay (AID 1918959); also: nearly all actives have a fitted effect of over 30% in size; also: potency is read from the fitted curve at half-maximal effect
How it was run: (§3)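 qHTS of the MIPE 4.0 collection: 500 myeloma cells/well, 48 h drug exposure at 37C in 5% CO2, then CellTiter-Glo for 5 min at room temperature before luminescence reading.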

[7] = Quantitative High-Throughput drug screen in 47 multiple myeloma cell lines against the NCATS MIPE library collection: Karpas417_ECACC cell viability assay (AID 1918961); settings: Karpas417 myeloma viability, CellTiter-Glo ATP luminescence, 48 h; viability (% of DMSO): at 45.8 µM (top of the series); also: potency is read from the fitted curve at half-maximal effect
How it was run: (§4)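 Luminescent ATP measurement with CellTiter-Glo gives viability, scaled between DMSO-only wells (100%) and media-only wells (0%). Cells, 500 per well, faced library compounds for 48 hours at 37C.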

[8] = Quantitative High-Throughput drug screen in 47 multiple myeloma cell lines against the NCATS MIPE library collection: KHM11_PLB cell viability assay (AID 1918962); also: nearly all actives have a fitted effect of over 35% in size; also: potency is read from the fitted curve at half-maximal effect
How it was run: as §3

[9] = Quantitative High-Throughput drug screen in 47 multiple myeloma cell lines against the NCATS MIPE library collection: INA6_PLB cell viability assay (AID 1918965; also: nearly all actives have a fitted effect of over 55% in size; also: potency is read from the fitted curve at half-maximal effect)
How it was run: as §4

[10] = Quantitative High-Throughput drug screen in 47 multiple myeloma cell lines against the NCATS MIPE library collection: H1112_PLB cell viability assay (AID 1918967; also: nearly all actives have a fitted effect of over 30% in size; also: potency is read from the fitted curve at half-maximal effect)
How it was run: as §1

[11] = Quantitative High-Throughput drug screen in 47 multiple myeloma cell lines against the NCATS MIPE library collection: Karpas25_ECACC cell viability assay (AID 1918968; also: nearly all actives have a fitted effect of over 35% in size; also: potency is read from the fitted curve at half-maximal effect)
How it was run: as §1

[12] = Quantitative High-Throughput drug screen in 47 multiple myeloma cell lines against the NCATS MIPE library collection: EJM_DSMZ cell viability assay (AID 1918926; also: nearly all actives have a fitted effect of over 30% in size; also: potency is read from the fitted curve at half-maximal effect)
How it was run: as §1

[13] = Quantitative High-Throughput drug screen in 47 multiple myeloma cell lines against the NCATS MIPE library collection: KMM1_JCRB cell viability assay (AID 1918960); also: nearly all actives have a fitted effect of over 30% in size; also: potency is read from the fitted curve at half-maximal effect
How it was run: as §2

[14] = Quantitative High-Throughput drug screen in 47 multiple myeloma cell lines against the NCATS MIPE library collection: JJN3_DSMZ cell viability assay (AID 1918966; also: nearly all actives have a fitted effect of over 50% in size; also: potency is read from the fitted curve at half-maximal effect)
How it was run: as §1

[15] = Quantitative High-Throughput drug screen in 47 multiple myeloma cell lines against the NCATS MIPE library collection: FR4_PLB cell viability assay (AID 1918924; also: nearly all actives have a fitted effect of over 35% in size; also: potency is read from the fitted curve at half-maximal effect)
How it was run: as §3

[16] = Quantitative High-Throughput drug screen in 47 multiple myeloma cell lines against the NCATS MIPE library collection: Delta47_JCRB cell viability assay (AID 1918925; also: nearly all actives have a fitted effect of over 45% in size; also: potency is read from the fitted curve at half-maximal effect)
How it was run: as §1

[17] = Quantitative High-Throughput drug screen in 47 multiple myeloma cell lines against the NCATS MIPE library collection: JIM3_ECACC cell viability assay (AID 1918963; also: nearly all actives have a fitted effect of over 35% in size; also: potency is read from the fitted curve at half-maximal effect)
How it was run: as §3

[18] = Quantitative High-Throughput drug screen in 47 multiple myeloma cell lines against the NCATS MIPE library collection: JIM1_ECACC cell viability assay (AID 1918964; also: potency is read from the fitted curve at half-maximal effect)
How it was run: as §1

[19] = Primary fluorescence-based thiol-reactive (MSTI) qHTS assay for identification of artifact compounds. (AID 1845221);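 also: thiol-reactive compounds lower the probe fluorescence signal; nearly all actives have a fitted effect of over 65% in size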
How it was run: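 Thiol-reactive compounds detected by quenching of 4 uM MSTI fluorescence (525/598 nm) after 1 h room-temperature dark incubation in PBS pH 7.4, 2% DMSO. qHTS titration; percent inhibition Hill-fitted against Acetyl-MSTI/MSTI controls.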

[20] = Primary redox qHTS assay for identification of artifact compounds. (AID 1845223)
How it was run: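 Redox-cycling detection via DTT (250 uM final) oxidation coupled to Amplex Red (25 uM)/HRP (250 mU/mL) in HBSS. 15 min preincubation plus 30 min after DTT, room temperature. Ex/Em 525/598 nm; 4-parameter Hill fit against DMSO and 10 uM DA3003.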

O=C(CCc1ccc(O)cc1)c1c(O)cc(O)cc1O
inactive: Potency [1] | Potency [2]
active: Potency [3] 0.59 µM | Potency [4] 1.32 µM | Potency [5] 0.372 µM | Potency [6] 1.32 µM | Potency [7] 0.132 µM | Potency [8] 0.059 µM | Potency [9] 0.418 µM | Potency [10] 0.148 µM | Potency [11] 0.187 µM

C[C@@H](N)C1CCC(C(=O)Nc2ccncc2)CC1 (some centres not stated)
active: Potency [10] 14.8 µM | Potency [11] 26.4 µM
inactive: Potency [1] | Potency [2] | Potency [12] | Potency [3] | Potency [4] | Potency [6] | Potency [13] | Potency [14]

C[C@H](Cn1cnc2c(N)ncnc21)OCP(=O)(O)O
inactive: Potency [15] | Potency [16] | Potency [12] | Potency [4] | Potency [5] | Potency [6] | Potency [13] | Potency [7] | Potency [17] | Potency [18] | Potency [10]

C[C@]12CCC(=O)C=C1CC[C@@H]1[C@H]2[C@@H](O)C[C@@]2(C)[C@H]1CC[C@]2(O)C(=O)CO
inactive: Potency [15] | Potency [12] | Potency [3] | Potency [6] | Potency [17] | Potency [18]
active: Potency [5] 0.0118 µM | Potency [11] 5.9 µM

c1ccc2[nH]c(-c3cscn3)nc2c1
inactive: Potency [1] | Potency [2] | Potency [3] | Potency [4] | Potency [5] | Potency [13] | Potency [17] | Potency [10] | Potency [11]

CCN(CC)CCOc1ccc(Cc2ccccc2)cc1
inactive: Potency [1] | Potency [2] | Potency [8] | Potency [17] | Potency [10]
active: Potency [3] 20.9 µM | Potency [6] 14.8 µM | Potency [11] 14.8 µM

Cn1c(NCCN(CCO)CCCc2ccc([N+](=O)[O-])cc2)cc(=O)n(C)c1=O
active: Potency [3] 18.7 µM
inactive: Potency [1] | Potency [2] | Potency [12] | Potency [4] | Potency [10]

CNC[C@@H](O)[C@@H](O)[C@H](O)[C@H](O)CO
inactive: Potency [12] | Potency [3] | Potency [4] | Potency [5] | Potency [6] | Potency [17] | Potency [18]
active: Potency [11] 20.9 µM

CC(C)c1ccc2c(c1)c(SC(C)(C)C)c(CC(C)(C)C(=O)O)n2Cc1ccc(Cl)cc1
active: Potency [14] 18.7 µM
inactive: Potency [1] | Potency [2] | Potency [3] | Potency [6] | Potency [13] | Potency [8] | Potency [18]

NC(=NCc1ccccc1)NC(=O)c1nc(Cl)c(N)nc1N
active: Potency [8] 10.5 µM | Potency [9] 9.35 µM | Potency [10] 0.935 µM
inactive: Potency [1] | Potency [15] | Potency [12] | Potency [4]

NC(=O)Cc1cccc(C(=O)c2ccccc2)c1N
inactive: Potency [1] | Potency [2] | Potency [12] | Potency [3] | Potency [5] | Potency [6] | Potency [13] | Potency [8] | Potency [17] | Potency [9]

Cc1cc(=O)c2c(O)c3c(O)cc(=O)c4c3c3c(cc(O)c1c23)C(C)(C)C=4O
active: Potency [15] 13.2 µM | Potency [16] 0.372 µM | Potency [12] 14.8 µM | Potency [3] 5.26 µM | Potency [4] 2.96 µM | Potency [5] 3.32 µM | Potency [6] 14.8 µM | Potency [8] 0.372 µM | Potency [17] 0.235 µM | Potency [18] 5.9 µM | Potency [9] 0.418 µM | Potency [10] 0.59 µM

CCOC(=O)c1c(C)n(C)c2ccc(O)cc12
inactive: Potency [1] | Potency [15] | Potency [12] | Potency [3] | Potency [5] | Potency [6] | Potency [13] | Potency [17] | Potency [10]

S=c1nc[nH]c2nc[nH]c12
active: Potency [4] 2.35 µM | Potency [5] 2.35 µM | Potency [13] 4.69 µM | Potency [17] 16.6 µM | Potency [11] 16.6 µM
inactive: Potency [1] | Potency [2] | Potency [12] | Potency [3] | Potency [6] | Potency [8]

O=C(O)c1cc(=O)c2c(OCC(O)COc3cccc4oc(C(=O)O)cc(=O)c34)cccc2o1
inactive: Potency [1] | Potency [2] | Potency [12] | Potency [3] | Potency [4] | Potency [5] | Potency [13] | Potency [17] | Potency [10]

CCCCCCCCOc1ccccc1C(=O)Nc1ccc(C(=O)OCC[N+](C)(CC)CC)cc1
inactive: Potency [3] | Potency [5]
active: Potency [4] 20.9 µM | Potency [6] 5.9 µM | Potency [11] 9.35 µM

CCN(CCO)CCCC(C)Nc1ccnc2cc(Cl)ccc12 (configuration not stated)
inactive: activity change, negative = inhibition [2] -25.1% [at 4.52 µM] and 2.25% [at 4.52 µM] | activity change, negative = thiol reactive [19] -3.32% [at 6.41 µM] | redox activity (% of DA3003) [20] -6.64% [at 6.41 µM] | Potency [15] | Potency [16] | Potency [12] | Potency [4] | Potency [6] | Potency [13] | Potency [17] | Potency [18] | Potency [14] | Potency [10]

CN(C)c1ccc(O)c2c1C[C@H]1C[C@H]3[C@H](N(C)C)C(=O)C(C(N)=O)=C(O)[C@@]3(O)C(=O)C1=C2O
inactive: Potency [1] | Potency [3] | Potency [5] | Potency [6] | Potency [13] | Potency [7] | Potency [18]
active: Potency [15] 20.9 µM | Potency [12] 14.8 µM | Potency [4] 16.6 µM | Potency [14] 20.9 µM | Potency [11] 16.6 µM
